Rab9 promoter act – qHTS Assay for Rab9 Promoter Activators; 320,000 tested, 2.8% active; Potency, µM (highest dose often 9.22 µM), for inactives: top-dose activation, negative = inhibition, actives largely listed as activators; AID 485297, 2010; Huh7 Rab9 promoter-luciferase reporter, luminescence, 24 h; further: % of control where 0% means no effect; nearly all actives have a fitted effect of over 60% in size
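Rab9 promoter-driven luciferase in stably transfected Huh7 cells; 1500 cells/well rested 2 h, exposed to compound in DMSO for 24 h at 37 °C, 5% CO2. Luminescence read 10 min after adding luciferase reagent at ambient temperature.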
SMN2 splice up – qHTS Assay for Enhancers of SMN2 Splice Variant Expression; HEK293 SMN2-luciferase splicing reporter, luminescence, 30-36 h; AID 1458, 2008; Potency, µM (titrated, usually from 46.1 µM), for the others: at the top dose activity change, positive = activation, hits mostly activators; 210,000 tested, 2.8% active; further: % of control where 0% means no effect; nearly all actives have a fitted effect of over 55% in size
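HEK293 cells carry an SMN2 minigene-luciferase reporter in which exon 7 inclusion puts luciferase in frame. Cells were seeded at 2000 cells/well, attached for 10-12 hours, then exposed to compounds for 30-36 hours at 37C before ONE-Glo luminescence.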
ELG1 genotoxic – qHTS screen for small molecules that induce genotoxicity in human embryonic kidney (HEK293T) cells expressing luciferase-tagged ELG1 | HEK293T ELG1-luciferase reporter, luminescence, 16 h | Potency, µM (titrated, usually from 46 µM), inactives show top-dose activity change, positive = activation, usual class: activators | 330,000 tested, 1.3% active | AID 504466, 2011; further: % of control where 0% means no effect; nearly all actives have a fitted effect of over 60% in size
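Genotoxicity was scored as increased ELG1-luciferase reporter signal, measured by ONE-Glo luminescence (30 min, room temperature). Compound or vehicle exposure of the HEK293T reporter cells lasted 16 hr at 37°C.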
NPC1 prom act – qHTS Assay for NPC1 Promoter Activators; 320,000 tested, 2.4% active; Potency, µM (doses to about 9.22 µM), without a hit: top-dose activation, hits mostly activators; Huh7 NPC1 promoter luciferase reporter, 24 h; further: % of control where 0% means no effect; nearly all actives have a fitted effect of over 60% in size
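Compounds in DMSO were transferred onto Huh7 NPC1-luciferase reporter cells pre-incubated 2 h; after 24 h at 37 °C, Amplite reagent was dispensed and luminescence recorded 10 min later.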
Luc counter – Counterscreen for Luciferase (Kinase-Glo TM) Inhibition. Luciferin 4-monooxygenase (Photuris pensylvanica), Q27757. Kinase-Glo luciferase, ATP luminescence, 8 min. Potency, µM (titrated, usually from 38.3 µM), for inactives: top-dose activity change, negative = inhibition, usual class: inhibitors. 200,000 tested, 0.28% active. AID 1379, 2008; further: on the % scale 0 is the no-effect control and ±100 the full control effect; nearly all actives have a fitted effect of over 60% in size
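Substrate mix (final 50 mM imidazole pH 7.2, 50 mM KCl, 7 mM MgCl2, 10 uM ATP, 0.01% Tween 20, 0.05% BSA) plus pin-tool compound, then Kinase-Glo detection mix; 8 min ambient, luminescence read.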
FLuc counter – qHTS profiling assay for firefly luciferase inhibitor/activator using purifed enzyme and Km concentrations of substrates (counterscreen for miR-21 project); 360,000 tested, 6.9% active; Potency, µM (doses to about 57.5 µM), for inactives: at the top dose activity change, negative = inhibition, usual class: inhibitors; AID 588342, 2011; purified FLuc, Km substrates, luminescence inhibition;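 further: plate controls were vehicle for no effect and reference inhibitor for full effect; nearly all actives have a fitted effect of over 55% in size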
Target sequence (P08659 whole entry, looked up): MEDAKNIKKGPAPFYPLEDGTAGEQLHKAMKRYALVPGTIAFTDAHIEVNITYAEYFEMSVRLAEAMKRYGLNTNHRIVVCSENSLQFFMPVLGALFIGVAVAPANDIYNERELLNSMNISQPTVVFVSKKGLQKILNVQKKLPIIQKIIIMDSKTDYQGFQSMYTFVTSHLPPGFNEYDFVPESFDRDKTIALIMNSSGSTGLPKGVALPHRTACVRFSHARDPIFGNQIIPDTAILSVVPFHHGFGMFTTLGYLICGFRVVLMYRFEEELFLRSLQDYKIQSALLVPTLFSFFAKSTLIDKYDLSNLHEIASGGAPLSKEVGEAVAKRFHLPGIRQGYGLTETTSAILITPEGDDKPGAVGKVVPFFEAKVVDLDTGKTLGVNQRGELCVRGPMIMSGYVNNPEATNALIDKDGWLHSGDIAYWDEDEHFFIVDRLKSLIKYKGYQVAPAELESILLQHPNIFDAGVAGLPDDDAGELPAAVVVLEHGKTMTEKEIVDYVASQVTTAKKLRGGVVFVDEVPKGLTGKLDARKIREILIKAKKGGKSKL
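Purified P. pyralis luciferase (10nM final) with 10uM D-luciferin and 10uM ATP (Km levels) in 50mM Tris acetate pH 7.5, 10mM Mg acetate, 0.01% Tween-20, 0.05% BSA; qHTS 6-point titration, ~60 µM downward; luminescence read.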
* marks the source's active call; other numbers are inactive results; ? = inconclusive; nt = no result given. The list is not random: actives were taken first. Their share in the collection is about 7.5%. The call rests on the fitted dose curve; in most records, active means well fitted curve in the direction sought with a large enough effect; inconclusive means small, poorly fitted or top-dose-only effect, or another doubt; inactive means no such curve, though single readings can be large; an effect the other way counts as inactive or inconclusive. Potency means the concentration at half of the fitted maximal effect.

SMILES | Rab9 promoter act | SMN2 splice up | ELG1 genotoxic | NPC1 prom act | Luc counter | FLuc counter
Cc1cc(C)c(NC(=O)c2sc3nc(C)cc(C)c3c2N)c(C)c1 | nt | -2.0% | nt | nt | nt | -3.5%
CCn1cnc2cc(NS(=O)(=O)c3ccc(OC)c(OC)c3)ccc21 | -1.7% | nt | 0.5% | -0.4% | nt | -0.6%
CCOc1cc(CNC(=O)CN2CCSc3ccccc32)cc(OCC)c1OCC | nt | nt | nt | nt | nt | 0.6%
CCOc1ccccc1NC(=O)c1nc2nc(C)cc(C(F)F)n2n1 | nt | nt | nt | nt | nt | -1.4%
C=CCSC1=N/C(=C\c2ccsc2)C(=O)S1 | -4.8% | 3.5% | -0.5% | -1.1% | -1.0% | ?
O=C(O)c1ccc(Cl)c(S(=O)(=O)Nc2ccccc2F)c1 | nt | nt | nt | nt | 1.4% | nt
COc1ccc(-c2csc(Nc3cccc(C)n3)n2)cc1C | 1.58µM* | nt | ? | 2.24µM* | nt | 3.38µM*
COc1ccc2c(c1)c1c(c(=O)n(Cc3ccccc3)c(=O)n1CC(=O)NCc1ccc(C)cc1)n2C | nt | nt | nt | nt | nt | 1.9%
CC(=O)N(C)c1ccc(NC(=O)/C=C/c2ccccc2Cl)cc1 | ? | 28.7% | ? | 28.9% | -6.6% | 6.01µM*
Cc1cc(=O)[nH]c2c1c(-c1ccccc1)nn2C | -5.8% | nt | 5.4% | -3.2% | nt | 2.0%
Cn1c(=O)n(CCOc2ccc(Cl)cc2Cl)c2ccccc21 | 2.7% | -14.9% | 14.6% | -0.3% | 2.1% | -15.8%
Cc1ccc(/C=C/C(=O)NN2CCN(C)CC2)cc1 | 10.7% | nt | 7.8% | 8.5% | nt | -2.3%
COc1cc(C)c(CN2CCN(C(C)C(=O)NC(C)c3ccccc3)CC2)cc1OC (stereo unspecified) | 4.7% | nt | -25.8% | -4.4% | nt | -0.6%
O=C(CC1C(=O)NCCN1CC1CCCCC1)NCc1ccc(F)cc1F (stereo unspecified) | 2.82µM* | nt | ? | 2.82µM* | -4.2% | ?
O=C(N/N=C/c1ccc(F)cc1)c1cccc(NC(=O)c2ccc(F)cc2)c1 | ? | nt | -9.6% | 22.6% | nt | 8.49µM*
CCOC(=O)Cc1csc(NC(=O)c2cc(=O)c3ccccc3o2)n1 | 12.7% | 5.0% | -2.7% | -2.0% | 0.7% | 16.9µM*
COc1cc(/C=N/Nc2nc3ccccc3s2)ccc1OC(=O)c1ccccc1F | ? | ? | 6.51µM* | 23.9% | 7.1% | ?
COc1ccc(/C=C(\C#N)C(=O)Nc2cccnc2)cc1 | 0.6% | 1.9% | 1.4% | -2.8% | -0.1% | ?
CCC(CC)NC(=O)/C=C/c1ccccc1Cl | 27.3% | ? | 15.7% | 20.8% | -11.4% | ?
Clc1ccccc1Cn1c(/C=C/c2ccco2)nc2ccccc21 | 2.4% | -0.2% | -1.2% | -2.4% | -5.7% | 10.7µM*
COc1ccc(N2CCN(C(CNC(=O)C(=O)NCc3ccc(C)cc3)c3cccnc3)CC2)cc1 (stereo unspecified) | nt | nt | nt | nt | nt | -12.6%
O=C1SC(SCc2ccccc2Cl)=N/C1=C\c1ccc(C(=O)O)cc1 | -3.8% | -0.2% | -0.5% | -4.5% | -1.0% | 21.3µM*
O=C(CN1CCN(Cc2ccccc2Cl)CC1)N/N=C/c1ccco1 | -2.3% | nt | -3.0% | -6.2% | nt | -1.8%
c1ccc(NC2=Nc3ccccc3CS2)cc1 | 3.16µM* | 11.2µM* | ? | 1.78µM* | 0.4% | 2.69µM*
COc1ccc(OCC(=O)Nc2ccc3c(c2)nc(CCNC(C)=O)n3C)cc1 | 3.9% | nt | -3.3% | -2.8% | nt | 3.5%
SMILES | Rab9 promoter act | SMN2 splice up | ELG1 genotoxic | NPC1 prom act | Luc counter | FLuc counter
CC(C)(C)c1ccc(/C=N/NC(=O)C2CCCC2)cc1 | ? | nt | ? | ? | nt | 19µM*
Cc1ccc(-c2cc(C(=O)N3CCN(c4ccccc4)CC3)c3ccccc3n2)cc1C | nt | nt | nt | nt | nt | 2.39µM*
Brc1ccc(N=Nc2ccc3ccccc3n2)cc1 | ? | nt | ? | ? | nt | 0.0213µM*
COc1cc(C(=O)O/N=C(\N)c2ccccn2)cc(OC)c1OC | 27.6% | nt | ? | 23.1% | nt | -18.7%
CCc1cc(=S)n2c([nH]c3ccccc32)c1C#N | -8.3% | nt | -16.7% | 0.0% | nt | 23.9µM*
CCOc1ccc(N(CC)S(=O)(=O)c2cc(Br)cc3c2N(C(C)=O)C(C)C3)cc1 (stereo unspecified) | nt | -63.8% | nt | nt | nt | -14.0%
O=C(Nc1ccccc1)C1=C[C@@H](C2CCCCC2)C[C@@H](OCc2ccc(CO)cc2)O1 | 16.8% | nt | 0.7% | 2.0% | nt | ?
O=C(O)c1ccc(-n2cccc2/C=N\NC(=O)c2cc3cc(Br)ccc3o2)cc1 | -1.9% | nt | -1.9% | -4.2% | nt | 15.1µM*
CCOCCc1nnc(NC(=O)C(=O)c2cc(C)n(-c3ccc(C)c(C)c3)c2C)s1 | nt | nt | nt | nt | nt | 1.8%
CC(=O)Nc1ccc(S(=O)(=O)Nc2cccc(-c3ccc(N4CCC(C)CC4)nn3)c2)cc1 | nt | nt | nt | nt | nt | 0.536µM*
O=C(Nc1ccc(Cl)cc1)c1ccc(Br)cc1F | 1µM* | 14.1µM* | 3.26µM* | 1.41µM* | -4.8% | 3.01µM*
Cn1c(=O)n(CCOc2ccccc2Cl)c2ccccc21 | 4.47µM* | ? | ? | ? | -0.4% | 23.9µM*
CCOC(=O)c1ccc(NC(=O)C(C)Sc2nc(=O)cc(N)n2CCc2ccccc2)cc1 (stereo unspecified) | nt | 7.3% | nt | nt | nt | -12.0%
Cc1nc(-c2ccc(F)cc2)c(CC(=O)N(C)CC(=O)Nc2ccc(F)cc2)s1 | -4.5% | nt | 2.8% | -2.1% | nt | -2.1%
COc1ccccc1C(=O)NNC(=O)c1ccc(C)cc1 | ? | nt | ? | 26.5% | nt | 15.1µM*
COc1ccccc1C(=O)COC(=O)c1cc(=O)[nH]c2ccccc12 | -1.4% | nt | ? | -1.6% | nt | -8.0%
O=C(Nc1ccc(N2CCCCC2)c(Cl)c1)c1ncn[nH]1 | 23.5% | nt | ? | ? | 1.1% | 6.01µM*
COc1ccc(C(=O)NCC(=O)OCc2ccc(Br)cc2)cc1 | -6.5% | -20.2% | 0.8% | -0.7% | -0.6% | -1.0%
Cc1cc2nc(-c3ccc(=O)[nH]c3)n(C)c2cc1C | 11.7% | nt | 10.0% | 5.4% | nt | 16.9µM*
